# Source: PubChem BioAssay
# Where “and” joins values, the source holds several entries; their conditions need not be identical. Equal values may be shown once. Calls of active or inactive are those of the source. Rule as the data show it, unless noted: active = inhibition above about 80%; inactive = the rest.
# Assays:
# [1] = UWB1.289 ovarian carcinoma cell growth inhibition, synergistic combos for chromothripsis tumors, BGB or cisplatin combos (AID 1671456); settings: UWB1.289 ovarian carcinoma cells, stronger effect = higher value;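 also: cells exposed to compound for four days; 0% = vehicle DMSO and 100% = killing by high DMSO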
# [2] = LFS_MB_2R medulloblastoma cell growth inhibition, synergistic combos for chromothripsis tumors, cisplatin combos (AID 1671457); settings: LFS_MB_2R medulloblastoma cells, stronger effect = higher value;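 also: cells exposed to compound for four days before readout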
# [3] = MDA-MB-436 breast carcinoma cell growth inhibition, synergistic combos for chromothripsis tumors, BGB or cisplatin combos (AID 1671458; call rule not given here;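 also: cells exposed for 96 hours; 0% = vehicle DMSO and 100% = killing by high DMSO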); settings: MDA-MB-436 breast carcinoma growth inhibition, drug combinations, stronger effect = higher value
# [4] = UWB1.289_BRCA1 ovarian cancer growth, cell-based, BGB or cisplatin combinations (AID 1671459); settings: UWB1.289 BRCA1 ovarian carcinoma, drug combinations, stronger effect = higher value
# [5] = human astrocyte viability loss, single and combined drugs, cytotoxicity control for chromothriptic childhood tumor combination screen, cell-based, BGB or cisplatin IC20 combos (AID 1671460); settings: Human astrocytes, drug combinations, stronger effect = higher value;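 also: cells exposed to compounds for 96 hours before viability readout; 0% = vehicle and 100% = killing control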
# [6] = growth inhibition of BT084 medulloblastoma cells, cell-based, ICGC_MB145, cisplatin and BGB IC40 combos (AID 1671461); settings: drug combinations, stronger effect = higher value;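 also: cells exposed to drugs for 96 hours; 0% = vehicle DMSO and 100% = high DMSO full killing control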
# [7] = growth inhibition of RCMB18 medulloblastoma cells, cell-based, cisplatin and BGB IC40 combos (AID 1671462); settings: stronger effect = higher value;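 also: cells exposed to compound for four days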
# [8] = growth inhibition of CRL1545 osteosarcoma cells, cell-based, cisplatin and BGB IC20 combos (AID 1671464); settings: stronger effect = higher value;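 also: cells exposed to compound for 96 hours before readout; 0% = vehicle DMSO and 100% = high DMSO killing control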
# F380Y = experiment: modulators of BK channel variants, profiling panel, selectivity assay, cell-based, U2OS BacMam, thallium flux, beta subunits (AID 1259406;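 active = thallium flux through the channel raised or lowered by more than 3 SD from vehicle-only wells, actives on both sides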;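 also: initial slope of Thallos dye fluorescence rise after thallium is added; log ratio against the mean of 0.3% DMSO vehicle wells on the same plate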); settings: at 30 µM
# F380Y/beta1 = experiment: as above; settings: at 30 µM
# [9] = measured here: inhibition with BGB combination, at 0.05 µM
# [10] = measured here: inhibition with cisplatin combination, at 0.05 µM
# [11] = measured here: combination with cisplatin, at 0.5 µM
# [12] = measured here: combination with cisplatin, at 5 µM
# [13] = measured here: BGB combination, at 0.5 µM
# [14] = measured here: BGB combination, at 5 µM
# [15] = measured here: cisplatin combination, at 0.5 µM
# [16] = measured here: cisplatin combination, at 5 µM
# [17] = BGB combination, concentration series, at 5 µM
# [18] = cisplatin combination, concentration series, at 5 µM
# [19] = measured here: combo with BGB IC20, at 0.5 µM
# [20] = measured here: combo with cisplatin IC20, at 0.5 µM
# [21] = cisplatin combination, at 0.5 µM
# [22] = measured here: BGB IC40 combination 0.05 uM, at 0.05 µM
# [23] = measured here: BGB IC40 combination, at 0.05 µM
# [24] = measured here: with BGB IC20 combination, at 0.5 µM
# [25] = measured here: with cisplatin IC20 combination, at 0.5 µM
structure (smiles),measurement,setting,value
Nc1nc2c(ncn2COC(CO)CO)c(=O)[nH]1,inhibition,[1]; at 0.5 µM,8.41% (inactive)
same,inhibition,[1]; [9],-10.6%
same,inhibition,[1]; [10],1.36%
same,inhibition,[2]; at 0.5 µM,1.52% (inactive)
same,inhibition,[2]; [11],8.4%
same,inhibition,[2]; [12],102%
same,inhibition,[3]; at 0.5 µM,-1.05% (inactive)
same,inhibition,[3]; [13],1.08%
same,inhibition,[3]; [14],38.9%
same,inhibition,[3]; [15],-7.9%
same,inhibition,[3]; [16],51.5%
same,inhibition,[4]; [17],35.4%
same,inhibition,[4]; at 0.5 µM,7.28% (inactive)
same,inhibition,[4]; [18],66%
same,inhibition,[5]; at 0.5 µM,19.3% (inactive)
same,inhibition,[5]; [19],14.4%
same,inhibition,[5]; [20],21.1%
same,inhibition,[6]; at 0.5 µM,25.1% (inactive)
same,inhibition,[6]; [21],43%
same,inhibition,"[6]; cisplatin combination, at 5 µM",103%
same,inhibition,[6]; [22],16.9%
same,inhibition,"[6]; single agent, at 5 µM",107%
same,inhibition,[7]; at 0.5 µM,15.7% (inactive)
same,inhibition,"[7]; cisplatin combo, at 5 µM",102%
same,inhibition,[7]; [23],12.8%
same,inhibition,[7]; [11],27.1%
same,inhibition,"[7]; single agent, at 5 µM",88.8%
same,inhibition,[8]; at 0.5 µM,44.7% (inactive)
same,inhibition,[8]; [24],29.8%
same,inhibition,[8]; [25],52.1%
same,inhibition,"[8]; single agent, at 0.05 µM",3.9%
same,inhibition,"[8]; single agent, at 5 µM",93.9%
same,log fold change Tl+ flux,F380Y,-0.00258 (inactive)
same,log fold change Tl+ flux,F380Y/beta1,0.0388 (inactive)
CCn1cc(C(=O)O)c(=O)c2cc(F)c(N3CCNCC3)nc21,inhibition,[1]; at 0.5 µM,-10.7% (inactive) and 1.4% (inactive)
same,inhibition,[1]; [9],-29.8% and -21.6%
same,inhibition,[1]; [10],-19.7% and -11.2%
same,inhibition,[2]; at 0.5 µM,-18.7% (inactive) and -16.6% (inactive)
same,inhibition,[2]; [11],-8.22% and -12.2%
same,inhibition,[2]; [12],-10.3% and -8.58%
same,inhibition,[3]; at 0.5 µM,-9.05% (inactive) and -13.8% (inactive)
same,inhibition,[3]; [13],-10.2% and -4.34%
same,inhibition,[3]; [14],-20.2% and -12.6%
same,inhibition,[3]; [15],-12.3% and -35.3%
same,inhibition,[3]; [16],-9.88% and -14.8%
same,inhibition,[4]; [17],-1.06% and 7.56%
same,inhibition,[4]; at 0.5 µM,-12.5% (inactive) and 3.88% (inactive)
same,inhibition,[4]; [18],0.876% and 19.6%
same,inhibition,[5]; at 0.5 µM,8.11% (inactive) and 6.08% (inactive)
same,inhibition,[5]; [19],13.6% and -6.3%
same,inhibition,[5]; [20],-5.13% and 23.3%
same,inhibition,[6]; at 0.5 µM,-14.2% (inactive)
same,inhibition,[6]; [21],-20.2% and 4.87%
same,inhibition,"[6]; cisplatin combination, at 5 µM",-328% and -22.3%
same,inhibition,[6]; [22],-15.2% and 5.81%
same,inhibition,"[6]; single agent, at 5 µM",-15.6% and -14.8%
same,inhibition,[7]; at 0.5 µM,-23.5% (inactive) and -3.9% (inactive)
same,inhibition,"[7]; cisplatin combo, at 5 µM",-47.1% and 18.7%
same,inhibition,[7]; [23],-10.4% and 1.16%
same,inhibition,[7]; [11],-40.4% and 9.59%
same,inhibition,"[7]; single agent, at 5 µM",-15.2% and -21.3%
same,inhibition,[8]; at 0.5 µM,9.99% (inactive) and 6.3% (inactive)
same,inhibition,[8]; [24],-15.9% and 0.601%
same,inhibition,[8]; [25],21.7% and 9.15%
same,inhibition,"[8]; single agent, at 0.05 µM",-9.98% and 9.98%
same,inhibition,"[8]; single agent, at 5 µM",-24.6% and 24.3%
CCn1cc(C(=O)O)c(=O)c2cc3c(cc21)OCO3,inhibition,[1]; at 0.5 µM,2.29% (inactive)
same,inhibition,[1]; [9],-2.14%
same,inhibition,[1]; [10],-6.63%
same,inhibition,[2]; at 0.5 µM,-21.9% (inactive)
same,inhibition,[2]; [11],-20.2%
same,inhibition,[2]; [12],-21.2%
same,inhibition,[3]; at 0.5 µM,-14.4% (inactive)
same,inhibition,[3]; [13],-16.2%
same,inhibition,[3]; [14],-18.6%
same,inhibition,[3]; [15],-20.7%
same,inhibition,[3]; [16],-20.6%
same,inhibition,[4]; [17],-2.14%
same,inhibition,[4]; at 0.5 µM,1.91% (inactive)
same,inhibition,[4]; [18],15.4%
same,inhibition,[5]; at 0.5 µM,-0.34% (inactive)
same,inhibition,[5]; [19],2.16%
same,inhibition,[5]; [20],-8.86%
same,inhibition,[6]; at 0.5 µM,-9.83% (inactive)
same,inhibition,[6]; [21],15.9%
same,inhibition,"[6]; cisplatin combination, at 5 µM",-11.8%
same,inhibition,[6]; [22],27.5%
same,inhibition,"[6]; single agent, at 5 µM",-16.8%
same,inhibition,[7]; at 0.5 µM,-3.66% (inactive)
same,inhibition,"[7]; cisplatin combo, at 5 µM",2.43%
same,inhibition,[7]; [23],-11.1%
same,inhibition,[7]; [11],16.7%
same,inhibition,"[7]; single agent, at 5 µM",-9.78%
same,inhibition,[8]; at 0.5 µM,-6.67% (inactive)
same,inhibition,[8]; [24],-7.74%
same,inhibition,[8]; [25],-6.13%
same,inhibition,"[8]; single agent, at 0.05 µM",12.4%
same,inhibition,"[8]; single agent, at 5 µM",12.2%
CC(C)(C#N)c1cc(Cn2cncn2)cc(C(C)(C)C#N)c1,log fold change Tl+ flux,F380Y,0.0287 (inactive)
same,log fold change Tl+ flux,F380Y/beta1,0.000378 (inactive)
Cn1nnc2c(C(N)=O)ncn2c1=O,inhibition,[1]; at 0.5 µM,10.5% (inactive) and 0.13% (inactive)
same,inhibition,[1]; [9],4.75% and -18.9%
same,inhibition,[1]; [10],25.6% and -6.43%
same,inhibition,[2]; at 0.5 µM,7.22% (inactive) and -24.1% (inactive)
same,inhibition,[2]; [11],1.03% and -18.7%
same,inhibition,[2]; [12],8.16% and -14%
same,inhibition,[3]; at 0.5 µM,6.91% (inactive) and -16.3% (inactive)
same,inhibition,[3]; [13],12.9% and -14.6%
same,inhibition,[3]; [14],4.06% and -13.6%
same,inhibition,[3]; [15],2.96% and -35.2%
same,inhibition,[3]; [16],1.26% and -29.8%
same,inhibition,[4]; [17],6.41% and 2.63%
same,inhibition,[4]; at 0.5 µM,6.2% (inactive) and -1.71% (inactive)
same,inhibition,[4]; [18],-10.8% and 7.27%
same,inhibition,[5]; at 0.5 µM,14.2% (inactive) and -4.55% (inactive)
same,inhibition,[5]; [19],6.32% and -9.95%
same,inhibition,[5]; [20],16.8% and -6.6%
same,inhibition,[6]; at 0.5 µM,-1.52% (inactive) and -18.4% (inactive)
same,inhibition,[6]; [21],-21% and -7.48%
same,inhibition,"[6]; cisplatin combination, at 5 µM",1.38% and -35.6%
same,inhibition,[6]; [22],-9.43% and 0.326%
same,inhibition,"[6]; single agent, at 5 µM",8.38% and -21.4%
same,inhibition,[7]; at 0.5 µM,-3.58% (inactive) and -13.6% (inactive)
same,inhibition,"[7]; cisplatin combo, at 5 µM",-29.7% and 13.3%
same,inhibition,[7]; [23],7.57% and -3.63%
same,inhibition,[7]; [11],-5.87% and -11.2%
same,inhibition,"[7]; single agent, at 5 µM",-2.81% and -25.8%
same,inhibition,[8]; at 0.5 µM,-15.1% (inactive) and -33.6% (inactive)
same,inhibition,[8]; [24],-16.2% and -3.96%
same,inhibition,[8]; [25],-16.4% and -48.4%
same,inhibition,"[8]; single agent, at 0.05 µM",-25.4% and 17.1%
same,inhibition,"[8]; single agent, at 5 µM",-10.6% and 18.5%
same,log fold change Tl+ flux,F380Y,-0.0478 (inactive)
same,log fold change Tl+ flux,F380Y/beta1,-0.022 (inactive)
CCN1CCN(c2cc3c(cc2F)c(=O)c(C(=O)O)cn3C2CC2)CC1,inhibition,[1]; at 0.5 µM,-2.08% (inactive)
same,inhibition,[1]; [9],-31.5%
same,inhibition,[1]; [10],-8.73%
same,inhibition,[2]; at 0.5 µM,-19.4% (inactive)
same,inhibition,[2]; [11],-28.5%
same,inhibition,[2]; [12],-100%
same,inhibition,[3]; at 0.5 µM,-32.9% (inactive)
same,inhibition,[3]; [13],-15.3%
same,inhibition,[3]; [14],-31.3%
same,inhibition,[3]; [15],-56.8%
same,inhibition,[3]; [16],-40.4%
same,inhibition,[4]; [17],-7.62%
same,inhibition,[4]; at 0.5 µM,-4.92% (inactive)
same,inhibition,[4]; [18],-6.59%
same,inhibition,[5]; at 0.5 µM,-1.67% (inactive)
same,inhibition,[5]; [19],-3.12%
same,inhibition,[5]; [20],-14.1%
same,inhibition,[6]; at 0.5 µM,-38.8% (inactive)
same,inhibition,[6]; [21],-21.3%
same,inhibition,"[6]; cisplatin combination, at 5 µM",-23.4%
same,inhibition,[6]; [22],-13.2%
same,inhibition,"[6]; single agent, at 5 µM",-37.9%
same,inhibition,[7]; at 0.5 µM,-17.8% (inactive)
same,inhibition,"[7]; cisplatin combo, at 5 µM",-22.9%
same,inhibition,[7]; [23],-24.4%
same,inhibition,[7]; [11],-16%
same,inhibition,"[7]; single agent, at 5 µM",-19.4%
same,inhibition,[8]; at 0.5 µM,13.5% (inactive)
same,inhibition,[8]; [24],6.58%
same,inhibition,[8]; [25],15.1%
same,inhibition,"[8]; single agent, at 0.05 µM",-0.132%
same,inhibition,"[8]; single agent, at 5 µM",12.7%
same,log fold change Tl+ flux,F380Y,-0.0402 (inactive)
same,log fold change Tl+ flux,F380Y/beta1,0.00744 (inactive)
